In the test the target is T1, NL_v2_PPR14 (Artificial Sequence).
T1 chain: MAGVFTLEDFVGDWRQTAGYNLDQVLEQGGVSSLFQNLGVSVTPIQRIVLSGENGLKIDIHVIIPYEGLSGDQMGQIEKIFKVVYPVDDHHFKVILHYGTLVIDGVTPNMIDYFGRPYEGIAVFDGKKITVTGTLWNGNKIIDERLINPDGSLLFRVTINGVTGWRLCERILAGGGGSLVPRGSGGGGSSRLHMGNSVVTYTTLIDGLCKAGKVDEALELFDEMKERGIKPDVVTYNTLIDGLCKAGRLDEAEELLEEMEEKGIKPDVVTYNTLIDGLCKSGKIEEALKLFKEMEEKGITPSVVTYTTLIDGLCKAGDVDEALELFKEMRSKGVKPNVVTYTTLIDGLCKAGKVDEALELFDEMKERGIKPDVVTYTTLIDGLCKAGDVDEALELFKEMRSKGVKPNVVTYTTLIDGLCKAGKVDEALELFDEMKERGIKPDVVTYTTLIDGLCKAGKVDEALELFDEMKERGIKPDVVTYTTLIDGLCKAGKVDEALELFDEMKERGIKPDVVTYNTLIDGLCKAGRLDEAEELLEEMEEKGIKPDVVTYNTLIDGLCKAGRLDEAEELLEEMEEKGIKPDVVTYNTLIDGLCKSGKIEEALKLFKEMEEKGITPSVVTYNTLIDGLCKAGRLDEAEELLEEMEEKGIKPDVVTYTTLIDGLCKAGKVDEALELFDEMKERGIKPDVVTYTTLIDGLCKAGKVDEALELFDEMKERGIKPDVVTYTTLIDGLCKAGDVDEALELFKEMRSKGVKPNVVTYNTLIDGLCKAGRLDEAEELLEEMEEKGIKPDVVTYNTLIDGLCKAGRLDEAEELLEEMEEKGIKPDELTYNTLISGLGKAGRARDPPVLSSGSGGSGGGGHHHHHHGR
Briefly: RPB-ELISA. The settings on record: tags: N-terminal luciferase, C-terminal 6xHis; label: 5'-biotin; ssRNA. As for the experimental part: RNA probes consisting of a designed 30-base sequence containing 18 bases of the target sequence and modified by biotinylation at the 5′ end (RNA_1, RNA_2, RNA_3, RNA_4, and RNA_5, SEQ ID NOS: 61 to 65) were synthesized (Grainer). To a streptavidin-coated plate (Thermo fisher), the 5′-end biotinylated RNA probes were added, reaction was allowed at room temperature for 30 minutes, and the plate was washed with a lysis buffer (20 mM Tris-HCl, pH 7.6, 150 mM NaCl, 5 mM MgCl₂, 0.5% NP-40, 1 mM DTT, 0.1% BSA). For background measurement, wells to which RNA was not added, but 100 μL of the lysis buffer, 1 μL of 100 mM DTT, and 1 μL of 40 unit/4 RNase inhibitor (Takara, 2313A) were added were also prepared. Then, 200 μL of a blocking buffer (20 mM Tris-HCl, pH 7.6, 150 mM NaCl, 5 mM MgCl₂, 0.5% NP-40, 1 mM DTT, 1% BSA) was added, and the plate surface was blocked at room temperature for 30 minutes. Then, 100 μL of E. coli lysate containing luciferase-fused PPR protein having a luminescence level of 1.5×10⁸ LU/μL was added to each well, and the binding reaction was allowed at room temperature for 30 minutes. The well was washed 5 times with 200 μL of a washing buffer (20 mM Tris-HCl, pH 7.6, 150 mM NaCl, 5 mM MgCl₂, 0.5% NP-40, 1 mM DTT). […] The background (luminescence signal value obtained with adding the PPR protein and without adding RNA) was subtracted from the luminescences of the samples to which a solution containing each RNA and PPR protein was added, and the obtained values were used as the binding powers between the PPR protein and RNA.
By using the v2 motif, PPR proteins for 23 kinds of target sequences (T_1 to T_3, and T_5 to T_24, SEQ ID NOS: […]) were prepared (NL_v2_PPR1 to 3, and NL_v2_PPR5 to 24, SEQ ID NOS: 56 to 58 and 70 to 88), and RPB-ELISA was used to analyze bindings of all the combinations. The experimental method was the same as that used in Example 3.
GGUUAGAGAUACAGUGUG: the binding signal was 22 log2 luminescence.

Source of the values: patent publication US20220289795, “EFFICIENT METHOD FOR PREPARING PPR PROTEIN AND USE OF THE SAME” (EditForce, Inc., published 2022).
